PvdQ inh: P. aeruginosa PvdQ acylase inhibition; purified PvdQ acylase, fluorescence plate reader; inhibition, % at 10 µM; 340,000 compounds, 0.063% hits; AID 488965; in the data active = inhibition above about 30%, passing the limit was not always enough
dFosB act-1: mouse delta FosB homodimer activation; P13346; purified delta FosB, TAMRA-CDK5 oligo fluorescence polarization; percent of positive-control signal above neutral wells; activation, % at 25 µM; 340,000 compounds, 0.99% hits; AID 493131;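 active = mean activation above about 17%, with every replicate also reaching it, limit read from the data, passing the limit was not always enough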
SIRT5 inh: inhibitors of human sirtuin-5 desuccinylase | Purified SirT5, succinyl-peptide AMC, trypsin-coupled fluorescence | inhibition, % at 15 µM | 330,000 compounds, 1.1% hits; in the data active = inhibition above about 15%
PglD inh: PglD (C. jejuni) enzyme inhibition | 360,000 compounds, 0.098% hits | inhibition, % at 12.5 µM | purified PglD enzyme, DTNB colorimetric CoA detection | AID 602405; in the data active = inhibition above about 16%, passing the limit was not always enough
CDK5 p35 inh: inhibitors of human CDK5/p35 kinase; Q00535+Q15078; Recombinant CDK5/p35, ADP-Glo luminescence, 60 min; inhibition, % at 10 µM; 330,000 compounds, 0.01% hits; AID 488839;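 active = highest replicate inhibition of at least 50% and at least 75% of replicates reaching 50%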
Target sequence (Q00535 whole entry, looked up): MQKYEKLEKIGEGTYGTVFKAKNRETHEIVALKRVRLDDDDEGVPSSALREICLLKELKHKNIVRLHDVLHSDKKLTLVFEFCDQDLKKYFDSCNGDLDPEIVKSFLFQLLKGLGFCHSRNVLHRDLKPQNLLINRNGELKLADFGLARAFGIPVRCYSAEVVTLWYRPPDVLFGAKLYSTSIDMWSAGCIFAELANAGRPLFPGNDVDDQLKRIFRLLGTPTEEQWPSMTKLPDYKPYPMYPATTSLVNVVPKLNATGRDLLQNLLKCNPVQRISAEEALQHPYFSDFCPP
Target sequence (Q15078 whole entry, looked up): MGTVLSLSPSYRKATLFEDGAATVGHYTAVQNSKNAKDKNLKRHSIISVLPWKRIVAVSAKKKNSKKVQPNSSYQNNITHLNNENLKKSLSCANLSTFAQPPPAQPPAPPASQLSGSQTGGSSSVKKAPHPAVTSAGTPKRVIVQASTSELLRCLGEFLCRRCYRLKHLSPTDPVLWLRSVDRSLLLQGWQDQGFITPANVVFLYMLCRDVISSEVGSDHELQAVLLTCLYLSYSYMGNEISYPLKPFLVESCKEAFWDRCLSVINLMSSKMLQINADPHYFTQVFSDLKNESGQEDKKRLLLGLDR
FGF22 binding: binders of recombinant human FGF22 by thermal shift | 340,000 compounds, 1.5% hits | activity (Tm shift, normalised), % at 9.99 µM | SYPRO orange fluorescence; percent of sucrose octasulfate shift, DMSO zero | Q9HCT0;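 active = mean Tm shift, scaled 0 neutral to 100 positive control, at about 1.3% or above, every replicate too, limit read from the data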
dFosB act-2: activators of mouse delta FosB homodimer DNA binding; 2,400 tested, under 10 active; shares compounds with dFosB act-1; activation, % at 24.9 µM; AID 588690; purified delta FosB, TAMRA-CDK5 oligo fluorescence polarization; normalised: neutral wells 0, positive control 100;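 active = highest replicate activation at or above 34% and every replicate reaching that threshold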;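 note: higher polarization means more probe DNA bound by delta FosB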
Numbers stand for hits; i = inactive; ? = inconclusive; nt = no result shown. A selection: hits, their analogues and other compounds. The true share with any hit is near 2.8%.

SMILES	PvdQ inh	dFosB act-1	SIRT5 inh	PglD inh	CDK5 p35 inh	FGF22 binding	dFosB act-2
Cc1noc(C)c1NC(=O)Nc1ccc2c(c1)C(=O)N([C@H](C)CO)C[C@@H](C)[C@H](CN(C)C(=O)Nc1ccc(F)cc1)O2	nt	nt	i	i	nt	i	nt
COc1ccc(C(=O)Nc2ccc(-c3nnn(CC(=O)NCc4ccco4)n3)cc2)cc1	i	46.4	i	i	i	i	i
N#C/C(=C/c1ccc(F)cc1)c1nnc(NC(=O)c2ccccc2)s1	i	21.3	i	i	i	i	i
Cc1cc(C)n(CC(=O)NNC(=O)CCCOc2ccc(Cl)cc2C)n1	i	34	i	i	i	i	i
O=C(CNCCO)N1CCc2ccccc21	i	i	nt	i	i	nt	nt
O=c1[nH]c(/C=C/c2ccc(OC(F)F)cc2)nc2c1cnn2-c1ccccc1	i	65	nt	nt	i	nt	i
CCCCCc1cc(=O)oc2c(C(CCN3CCCC(C)C3)c3cc(OC)c(OC)c(OC)c3)c(OC)cc(OC)c12 (configuration not stated)	i	19	nt	i	i	nt	i
Cc1ccc(/C=C2\SC(=S)N(CCCC(=O)NNC(=O)c3ccccc3O)C2=O)cc1	i	i	i	i	i	i	nt
Cc1cc(C)c2oc(C(=O)Nc3ccc(S(=O)(=O)N4CCC(C)CC4)cc3)cc(=O)c2c1	i	23.4	i	nt	i	i	i
C#CCOCCOCCOCCNc1nc(N2CCN(C(=O)[C@H]([C@@H](C)CC)n3cc([C@@H](N)Cc4ccc(O)cc4)nn3)CC2)nc(N2CCN(C(=O)[C@H](CCCCN)n3cc([C@@H](N)C(C)CC)nn3)CC2)n1 (some centres not stated)	i	22.9	nt	i	i	nt	i
CCOc1ccc(-n2c([S-])c(C(=O)Nc3ccc(S(=O)(=O)N4CCOCC4)cc3)[n+]3cc(C(N)=O)ccc23)cc1	i	20	i	nt	i	i	i
C[C@H](CO)N1C[C@H](C)[C@@H](CN(C)Cc2ccccn2)Oc2ncc(C#CC(C)(C)O)cc2C1=O	nt	nt	i	i	nt	i	nt
Cc1nc(Cc2nnc(SCC(=O)N3CC(=O)Nc4ccccc43)o2)cs1	i	i	i	nt	i	i	nt
C[C@@H]1CN([C@H](C)CO)C(=O)c2cc(NC(=O)C3CCCCC3)ccc2O[C@@H]1CN(C)C(=O)Nc1cccc2ccccc12	nt	nt	i	i	nt	i	nt
CCCN(CCC)CCCNC(=S)Nc1ccc2nc(N3CCCC3)cc(C)c2c1	i	36	i	i	i	i	?
COc1ccc(CC(=O)Nc2ccc(NC(=O)c3ccccc3F)cc2)cc1	i	20	i	nt	i	i	i
COc1ccc(/C(N)=N/OC(=O)COc2ccccc2Cl)cc1	i	i	i	i	i	i	nt
CCC(=O)Nc1ccc2c(c1)C(=O)N(C)C[C@@H](OC)[C@@H](C)CN[C@@H](C)CO2	nt	nt	i	i	nt	i	nt
O=C(N[C@@H]1CC[C@H](CCNS(=O)(=O)c2ccc(Cl)cc2)O[C@@H]1CO)c1cccnc1	nt	nt	i	i	nt	i	nt
O=C(NCc1ccc2c(c1)OCO2)C1CCN(c2nccc(C(F)(F)F)n2)CC1	i	18.3	i	i	i	i	i
CC(C)(C)c1ccc(C(=O)Cn2nc(C(=O)O)c3ccccc3c2=O)cc1	i	29	i	nt	i	i	i
COc1ccc(-n2nc(C(=O)NCC(=O)Nc3cc(OC)c(OC)c(OC)c3)c3ccccc3c2=O)cc1OC	i	23.7	i	i	i	i	i
O=C(C[C@H]1C[C@H]2c3cc(NC(=O)Nc4ccc(C(F)(F)F)cc4)ccc3O[C@H]2[C@H](CO)O1)NCc1ccc2c(c1)OCO2	nt	nt	i	i	nt	i	nt
CC(=O)c1ccc(Nc2nc(NCCO)nc(OC(C(F)(F)F)C(F)(F)F)n2)cc1	i	i	nt	i	i	nt	nt
CN(C)CC(=O)Nc1ccc2c(c1)[C@H]1C[C@H](CC(=O)NC3CCCCC3)O[C@@H](CO)[C@H]1O2	nt	nt	i	i	nt	i	nt
SMILES	PvdQ inh	dFosB act-1	SIRT5 inh	PglD inh	CDK5 p35 inh	FGF22 binding	dFosB act-2
COc1ccc(C(=O)NCC(=O)Nc2ccc(-c3ccccc3)cc2)cc1	i	38	i	i	i	i	i
COc1cccc(C(=O)Nc2nnc(-c3ccc(OC)cc3OC)s2)c1	i	39	i	i	i	i	i
CC(=O)Nc1ccc(NC(=O)c2ccc(NC(=O)c3ccccc3)cc2)cc1	i	26.6	i	i	i	i	i
CC(=O)Nc1ccc(C(=O)c2ccccc2)cc1	i	i	nt	i	i	nt	nt
COc1cc(OC)cc(C(=O)Nc2nnc(SCC(=O)NCc3ccco3)s2)c1	i	i	i	i	i	i	nt
Cc1ccc(-c2nnn(CC(=O)N(Cc3ccccc3)C(C(=O)NC3CCCC3)c3ccncc3)n2)o1 (configuration not stated)	i	33	i	i	i	i	i
N/C(=N\OC(=O)COc1ccc(Br)cc1Cl)c1ccncc1	i	i	i	nt	i	i	nt
CCOc1ccc(NC(=S)NC(=O)/C=C/c2ccc(C)cc2)c([N+](=O)[O-])c1	i	39	nt	nt	i	nt	i
COc1cccc(NC(=O)Cn2nnc(C(=O)Nc3cc(Cl)ccc3OC)c2N)c1	i	38	i	i	i	i	i
Cc1ccc(Sc2cc(Cl)nc(N)n2)cc1	i	58.3	nt	i	i	nt	i
O=C(CCn1c(=O)c2cccn2c2cccnc21)NCc1cccc(Cl)c1	i	21	i	i	i	i	i
Cc1cccc(OCCC(=O)NNC(=O)Cn2nc(C)cc2C)c1	i	i	i	i	i	i	nt
O=C(Nc1ccc(Cl)cc1)Nc1nc(-c2ccccc2)cs1	i	30	i	nt	i	i	i
COc1ccccc1NS(=O)(=O)c1cccc(C(=O)N/N=C/c2ccc(NC(C)=O)cc2)c1	i	29.5	i	nt	i	i	i
CCN(C(=O)COC(=O)/C=C/c1ccc(OC)c(OC)c1)c1c(N)n(Cc2ccccc2)c(=O)[nH]c1=O	i	20	i	i	i	i	i
C[C@H](O)C#Cc1cnc2c(c1)C(=O)N([C@H](C)CO)C[C@H](C)[C@H](CN(C)C(=O)CN1CCOCC1)O2	nt	nt	i	i	nt	i	nt
COc1ccc(CC(=O)Nc2ccc(-c3noc(-c4cc(OC)c(OC)c(OC)c4)n3)cc2)cc1	i	21	nt	i	i	nt	i
O=C(N[C@@H]1CC[C@H](CCNS(=O)(=O)Cc2ccccc2)O[C@@H]1CO)c1cnccn1	nt	nt	i	i	nt	i	nt
CC(C)COc1ccc(-c2nn(-c3ccccc3)cc2C(=O)Nc2nccs2)cc1	i	39	nt	i	i	nt	i
Cc1cc(C)c2oc(C(=O)NCCc3ccc(S(N)(=O)=O)cc3)cc(=O)c2c1	i	41.0	i	i	i	i	i
COc1ccc(C(=O)Nc2ccc(NC(=O)c3cccs3)cn2)cc1	i	33	i	i	i	i	i
C[C@H](O)C#Cc1ccc2c(c1)O[C@@H](CN(C)C(=O)CC1CC1)[C@@H](C)CN([C@@H](C)CO)S2(=O)=O	nt	nt	i	i	nt	i	nt
C[C@@H]1CCCCO[C@@H](CN(C)S(=O)(=O)c2ccccc2)[C@@H](C)CN([C@H](C)CO)C(=O)c2cc(NC(=O)C3CCCCC3)ccc2O1	nt	nt	i	i	nt	nt	nt
Cc1cccc(NC(=O)CSc2nc3ccccc3c3nc(CCc4c(C)n[nH]c4C)nn23)c1	i	44	nt	i	i	nt	i
CCO[C@H]1OC(C(=O)N2CCCC2)=C[C@@H](c2ccc3c(c2)OCO3)[C@@H]1CCCO	nt	nt	i	nt	nt	i	nt
CC=Cc1ccc2n(c1=O)C[C@@H]1[C@@H](CO)[C@H](C(=O)NCC3CC3)N(Cc3ccccn3)[C@H]21 (mixture of isomers)	nt	nt	i	i	nt	i	nt
C[C@H]1CN([C@@H](C)CO)C(=O)c2cc(NC(=O)Nc3ccccc3)ccc2O[C@@H]1CN(C)Cc1ccncc1	nt	nt	i	i	nt	i	nt

Bioassay records (PubChem)
